The values that follow come from PubChem BioAssay (NCI).

Some test systems named below: DU-145 prostate; K-562 leukemia; MALME-3M melanoma; MDA-MB-231 breast; RXF 393 renal; SF-268 CNS; SF-295 CNS; SF-539 CNS; UACC-257 melanoma; M14 melanoma; HCT-15 colon; HT29 colon; SNB-75 CNS; SNB-19 CNS; U251 CNS; PC-3 prostate; SK-MEL-5 melanoma; UACC-62 melanoma; LOX IMVI melanoma; SK-MEL-28 melanoma.
Assay in all cases: NCI-60 one-dose screen, 48 h (100 = growth as untreated, 0 = no growth, -100 = all killed)
Conditions in all cases: 10 µM

Compounds without any hit were thinned out: in the full panel of roughly 83,000, 20% have a hit.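 Testing used 96-well plates and a 48-hour single-concentration exposure. Example: -40 means 40% of the starting cells died.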 A number with no mark means an inactive call. Active and inactive are the calls of the source. How the source made its calls: active means growth percent below 10; inactive means the rest.

On to `CCN(CC)CC(=O)N(CC)c1ccc(C)c(Cl)c1`, for which the growth in the test on DU-145 prostate is 103%; in the test on K-562 leukemia it was 108%; in the test with MALME-3M melanoma, 96.2%; with MDA-MB-231 breast it was 113%; in the test with RXF 393 renal it was 105%; with SF-268 CNS, 92.9%. Moreover, the growth in the test on SF-295 CNS is 101%; with SF-539 CNS, 108%; in the test with UACC-257 melanoma, 88.7%; with M14 melanoma, 100%; in the test with HCT-15 colon, 101%; with HT29 colon, 90.1%. For the same compound, the growth in the test with SNB-75 CNS was 96.9%; in the test on SNB-19 CNS, 104%; in the test with U251 CNS it was 87%; with PC-3 prostate it was 88.2%; in the test on SK-MEL-5 melanoma it was 98.4%; with UACC-62 melanoma, 97.7%. In addition, the figures for the growth with LOX IMVI melanoma and with SK-MEL-28 melanoma were 93.2% and 108%, respectively.
Regarding `CS(=O)(=O)c1nccc(-c2c(-c3cccc(OCc4ccccc4)c3)nc3sccn23)n1`, the growth with DU-145 prostate is -59.6% (active); with K-562 leukemia, 47.1%; with MALME-3M melanoma, 58.7%; in the test with MDA-MB-231 breast, 61.4%; with RXF 393 renal it was 90.7%; with SF-268 CNS, 97%. Besides, the growth in the test with SF-295 CNS was 101%; in the test with SF-539 CNS, 90%; in the test with UACC-257 melanoma, 27.8%; in the test with M14 melanoma, 72.3%; in the test with HCT-15 colon it was 49.4%; in the test on HT29 colon, 77.9%. For the same compound, the growth in the test on SNB-75 CNS is 97.5%; in the test on SNB-19 CNS, 88.6%; with U251 CNS, 89.1%; in the test with PC-3 prostate, 66.2%; in the test on SK-MEL-5 melanoma, 0.137% (active); in the test on UACC-62 melanoma, 62.4%. The values for the growth with LOX IMVI melanoma and with SK-MEL-28 melanoma were 28.6% and 77.1%, respectively.
Regarding `COC1OC(COS(=O)OC)C(O)C(O)C1OS(=O)OC` (stereo not given), the growth with DU-145 prostate is 99.5%; with K-562 leukemia it was 102%; in the test with MALME-3M melanoma, 97.1%; in the test on MDA-MB-231 breast, 103%; with RXF 393 renal, 111%; in the test on SF-268 CNS, 103%. The growth in the test with SF-295 CNS was 103%; with SF-539 CNS it was 98.3%; with UACC-257 melanoma, 99.5%; in the test on M14 melanoma, 96.6%; in the test on HCT-15 colon it was 96.5%; with HT29 colon it was 103%. The growth is 105% in the test on SNB-75 CNS; 103% in the test on SNB-19 CNS; 99.3% in the test with U251 CNS; 100% in the test with PC-3 prostate; 104% with SK-MEL-5 melanoma; 107% in the test with UACC-62 melanoma. Also, the growth in the test on LOX IMVI melanoma is 100%; in the test on SK-MEL-28 melanoma, 110%.
With `COc1cc2cc(Oc3ccc(NC(=O)c4cc(C(F)(F)F)cc(C(F)(F)F)c4)cc3)c(C)nc2cc1OC`, the growth in the test with DU-145 prostate is 60.4%; in the test with K-562 leukemia, 23.3%; in the test with MALME-3M melanoma it was 73.7%; in the test with MDA-MB-231 breast, 59.2%; in the test with RXF 393 renal it was 56.8%; in the test with SF-268 CNS, 74.7%. For the same compound, the growth in the test with SF-295 CNS is 6.46% (active); in the test on SF-539 CNS, 75.2%; in the test with UACC-257 melanoma, 60.4%; in the test on M14 melanoma, 61.6%; with HCT-15 colon, 38.1%; in the test on HT29 colon it was 49.8%. For the same compound, the growth is 62.1% in the test on SNB-75 CNS; 49.9% in the test with SNB-19 CNS; 13.3% in the test on U251 CNS; 17.5% with PC-3 prostate; 16.6% with SK-MEL-5 melanoma; 33.2% in the test with UACC-62 melanoma. In addition, the growth in the test with LOX IMVI melanoma was 66%; in the test with SK-MEL-28 melanoma, 84.9%.
`COc1cc(OC)c2c(=O)c(O)c(-c3ccccc3)oc2c1`: the growth was 70.7% in the test with DU-145 prostate; 70.6% in the test with K-562 leukemia; 101% in the test on MALME-3M melanoma; 67.9% with MDA-MB-231 breast; 67.6% in the test on RXF 393 renal; 66.4% with SF-268 CNS. Besides, the growth in the test on SF-295 CNS is 98.3%; in the test on SF-539 CNS, 79.7%; with UACC-257 melanoma it was 84.2%; in the test on M14 melanoma, 73.2%; in the test on HCT-15 colon, 51.7%; in the test on HT29 colon it was 99.6%. In addition, the growth with SNB-75 CNS was 76%; in the test on SNB-19 CNS, 62.4%; in the test on U251 CNS it was 47.1%; in the test with PC-3 prostate it was 67.1%; in the test on SK-MEL-5 melanoma, 72.4%; with UACC-62 melanoma it was 72.1%. Moreover, the growth in the test with LOX IMVI melanoma was 59.1%; in the test on SK-MEL-28 melanoma, 95.8%.
As for `CCN(CC)CCCC(Nc1c2ccc(Cl)cc2nc2ccc(OC)cc12)c1ccc(F)cc1` (stereo not given), the growth in the test on DU-145 prostate is 32.6%; with K-562 leukemia, -42.8% (active); in the test with MALME-3M melanoma, -75.4% (active); with MDA-MB-231 breast, -15.2% (active); with RXF 393 renal it was -71.1% (active); in the test on SF-268 CNS it was 67.8%. The growth was 91.5% with SF-295 CNS; -82.3% (active) in the test on SF-539 CNS; -55.3% (active) in the test on UACC-257 melanoma; -79.2% (active) in the test with M14 melanoma; 1.06% (active) in the test on HCT-15 colon; 5.7% (active) in the test on HT29 colon. Besides, the growth was 93.3% in the test with SNB-75 CNS; 45.7% in the test on SNB-19 CNS; -29% (active) with U251 CNS; 73% in the test with PC-3 prostate; -95.7% (active) with SK-MEL-5 melanoma; 109% in the test on UACC-62 melanoma. In addition, the growth with LOX IMVI melanoma is -73.2% (active); in the test with SK-MEL-28 melanoma, -83.5% (active).
Regarding `CC(C)(C)OC(=O)N1CCc2c(sc3ncnc(N/N=C/c4cccc(Br)c4)c23)C1`, the growth was 62.4% in the test with DU-145 prostate; 19.3% in the test on K-562 leukemia; 66.9% in the test with MALME-3M melanoma; 49.9% in the test with MDA-MB-231 breast; 63.5% in the test on RXF 393 renal; 63.9% in the test on SF-268 CNS. In addition, the growth in the test on SF-295 CNS is 64.7%; with SF-539 CNS, 53.3%; in the test with UACC-257 melanoma, 80.8%; in the test on M14 melanoma, 43%; with HCT-15 colon, 18.8%; in the test on HT29 colon it was 47.7%. Moreover, the growth was 67.6% with SNB-75 CNS; 64.7% in the test on SNB-19 CNS; 51% in the test with U251 CNS; 44.4% with PC-3 prostate; 44.1% in the test on SK-MEL-5 melanoma; 43% in the test on UACC-62 melanoma. The values for the growth in the test with LOX IMVI melanoma and in the test with SK-MEL-28 melanoma were 33.1% and 75.2%, respectively.
